Measured values: PubChem BioAssay AID1159580 (chemical genetic matrix, 2015)
Among all 5,500 compounds or so, about 2,000 (36%) were called active. Not shown: some 18% with an inconclusive outcome. No stated cut-off is given here; in the data, active means normalized growth mostly below about 0.91 (no sharp cut-off); inconclusive means no clear call, values can overlap the other calls; inactive means mostly above about 0.92. This is one part of the list.

Assay: chemical genetic growth profiling, strain panel (AID 1159580);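 further: tested at 20 µM; growth read once vehicle control cultures reached saturation at 30 °C; 1 = growth at the plate median or of vehicle wells; lower values mean less growth of the strain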
Settings: growth OD

Measured: normalized growth

CC(C)=CCc1c(O)cc2occ(-c3ccc4c(c3)OCO4)c(=O)c2c1O
inactive: S. cerevisiae deletion strains, locus YJR066W, strain TOR1, active compounds read low 0.832 | S. cerevisiae deletion strains, locus YJR075W, strain HOC1, active compounds read low 0.994 | S. cerevisiae deletion strains, locus YKL068W, active compounds read low 1.01 | S. cerevisiae deletion strains, locus YKL085W, strain MDH1 (second series), active compounds read low 1 | S. cerevisiae deletion strains, locus YKL085W, strain MDH1, active compounds read low 1 | S. cerevisiae deletion strains, locus YKL160W, strain elf1, active compounds read low 0.934 | S. cerevisiae deletion strains, locus YKL190W, strain CNB1, active compounds read low 1.01 | S. cerevisiae deletion strains, locus YKR001C, strain vps1, active compounds read low 1.03 | S. cerevisiae deletion strains, locus YKR026C, strain gcn3, active compounds read low 0.992 | S. cerevisiae deletion strains, locus YKR091W, strain srl3, active compounds read low 1 | S. cerevisiae deletion strains, locus YLL026W, active compounds read low 0.984 | S. cerevisiae deletion strains, locus YLL041C, strain sdh2, active compounds read low 0.991 | S. cerevisiae deletion strains, locus YLR039C, strain RIC1, active compounds read low 1.06 | S. cerevisiae deletion strains, locus YLR058C, strain SHM2, active compounds read low 1.02 | S. cerevisiae deletion strains, locus YLR102C, strain apc9, active compounds read low 1.03 | S. cerevisiae deletion strains, locus YLR258W, strain gsy2, active compounds read low 0.919 | S. cerevisiae deletion strains, locus YLR262C, strain YPT6 (second series), active compounds read low 0.911 | S. cerevisiae deletion strains, locus YLR262C, strain YPT6, active compounds read low 1.06 | S. cerevisiae deletion strains, locus YLR268W, strain sec22, active compounds read low 1 | S. cerevisiae deletion strains, locus YLR320W, strain mms22, active compounds read low 0.929 | S. cerevisiae deletion strains, locus YLR330W, strain CHS5, active compounds read low 1.01 | S. cerevisiae deletion strains, locus YLR342W, strain FKS1 (second series), active compounds read low 0.996 | S. cerevisiae deletion strains, locus YLR342W, strain FKS1, active compounds read low 0.952 | S. cerevisiae deletion strains, locus YLR357W, strain rsc2, active compounds read low 0.948 | S. cerevisiae deletion strains, locus YLR370C, strain arc18, active compounds read low 0.992 | S. cerevisiae deletion strains, locus YLR371W, strain rom2, active compounds read low 1.04 | S. cerevisiae deletion strains, locus YLR384C, strain iki3, active compounds read low 0.992 | S. cerevisiae deletion strains, locus YLR418C, strain cdc73, active compounds read low 1.01 | S. cerevisiae deletion strains, locus YML016C, strain PPZ1, active compounds read low 1.01 | S. cerevisiae deletion strains, locus YML032C, strain rad52, active compounds read low 1.02 | S. cerevisiae deletion strains, locus YML124C, strain tub3, active compounds read low 1.02 | S. cerevisiae deletion strains, locus YMR078C, strain ctf18, active compounds read low 1.03 | S. cerevisiae deletion strains, locus YMR125W, strain sto1, active compounds read low 0.957 | S. cerevisiae deletion strains, locus YMR129W, active compounds read low 0.982 | S. cerevisiae deletion strains, locus YMR205C, strain PFK2, active compounds read low 0.96 | S. cerevisiae deletion strains, locus YMR223W, strain ubp8, active compounds read low 1.02 | S. cerevisiae deletion strains, locus YMR231W, strain pep5, active compounds read low 0.993 | S. cerevisiae deletion strains, locus YMR263W, strain SAP30, active compounds read low 1 | S. cerevisiae deletion strains, locus YMR307W, strain GAS1, active compounds read low 1 | S. cerevisiae deletion strains, locus YNL067W, strain RPL9B, active compounds read low 1 | S. cerevisiae deletion strains, locus YNL071W, strain lat1, active compounds read low 0.949 | S. cerevisiae deletion strains, locus YNL128W, strain TEP1, active compounds read low 1.02 | S. cerevisiae deletion strains, locus YNL153C, strain GIM3, active compounds read low 1 | S. cerevisiae deletion strains, locus YNL183C, strain NPR1, active compounds read low 0.839 | S. cerevisiae deletion strains, locus YNL209W, strain ssb2, active compounds read low 0.937 | S. cerevisiae deletion strains, locus YNL233W, strain BNI4, active compounds read low 0.971 | S. cerevisiae deletion strains, locus YNL248C, strain rpa49, active compounds read low 0.962 | S. cerevisiae deletion strains, locus YNL250W, strain rad50, active compounds read low 1.04 | S. cerevisiae deletion strains, locus YNL271C, strain bni1, active compounds read low 1.03 | S. cerevisiae deletion strains, locus YNL298W, strain CLA4, active compounds read low 1.05 | S. cerevisiae deletion strains, locus YNL307C, strain MCK1, active compounds read low 1.02 | S. cerevisiae deletion strains, locus YNL322C, strain KRE1 (second series), active compounds read low 0.998 | S. cerevisiae deletion strains, locus YNL322C, strain KRE1, active compounds read low 1.01 | S. cerevisiae deletion strains, locus YNR049C, strain mso1, active compounds read low 0.982 | S. cerevisiae deletion strains, locus YNR052C, strain pop2, active compounds read low 1.03 | S. cerevisiae deletion strains, locus YOL006C, strain TOP1, active compounds read low 1.05 | S. cerevisiae deletion strains, locus YOL012C, strain htz1 0.966 | S. cerevisiae deletion strains, locus YOL147C, strain pex11, active compounds read low 1.03 | S. cerevisiae deletion strains, locus YOR061W, strain CKA2, active compounds read low 1.01 | S. cerevisiae deletion strains, locus YOR069W, strain VPS5, active compounds read low 1.01 | S. cerevisiae deletion strains, locus YOR070C, strain gyp1, active compounds read low 0.954 | S. cerevisiae deletion strains, locus YOR080W, strain dia2, active compounds read low 0.925 | S. cerevisiae deletion strains, locus YOR083W, strain WHI5, active compounds read low 0.925 | S. cerevisiae deletion strains, locus YOR106W, strain vam3, active compounds read low 0.899 | S. cerevisiae deletion strains, locus YOR136W, strain idh2, active compounds read low 1.03 | S. cerevisiae deletion strains, locus YOR144C, strain elg1, active compounds read low 1.02 | S. cerevisiae deletion strains, locus YOR184W, strain ser1, active compounds read low 1.05 | S. cerevisiae deletion strains, locus YOR265W, strain rbl2, active compounds read low 0.968 | S. cerevisiae deletion strains, locus YOR290C, strain snf2, active compounds read low 0.916 | S. cerevisiae deletion strains, locus YOR316C, strain cot1, active compounds read low 1.02 | S. cerevisiae deletion strains, locus YPL055C, strain LGE1, active compounds read low 0.993 | S. cerevisiae deletion strains, locus YPL078C, strain atp4, active compounds read low 0.918 | S. cerevisiae deletion strains, locus YPL106C, strain sse1, active compounds read low 0.915 | S. cerevisiae deletion strains, locus YPL240C, strain hsp82, active compounds read low 0.974 | S. cerevisiae deletion strains, locus YPL241C, strain CIN2, active compounds read low 1.01 | S. cerevisiae deletion strains, locus YPR119W, strain clb2, active compounds read low 1.02 | S. cerevisiae deletion strains, locus YPR141C, strain kar3, active compounds read low 1.03 | S. cerevisiae deletion strains, locus YPR163C, strain tif3, active compounds read low 1.02 | S. cerevisiae deletion strains, locus YPR167C, strain met16, active compounds read low 1.03 | S. cerevisiae deletion strains, strain wtn01, active compounds read low 1.02 | S. cerevisiae strains, strain wild type, active compounds read low 1
active: S. cerevisiae deletion strains, locus YLL001W, strain dnm1, active compounds read low 0.81 | S. cerevisiae deletion strains, locus YLR027C, strain aat2, active compounds read low 0.918 | S. cerevisiae deletion strains, locus YLR113W, strain HOG1, active compounds read low 0.75 | S. cerevisiae deletion strains, locus YLR221C, strain rsa3, active compounds read low 0.865 | S. cerevisiae deletion strains, locus YML120C, strain ndi1, active compounds read low 0.895 | S. cerevisiae deletion strains, locus YMR058W, strain fet3, active compounds read low 0.828 | S. cerevisiae deletion strains, locus YOR001W, strain rrp6, active compounds read low 0.857 | S. cerevisiae deletion strains, locus YOR231W, strain MKK1, active compounds read low 0.816 | S. cerevisiae deletion strains, locus YOR270C, strain vph1, active compounds read low 0.729 | S. cerevisiae deletion strains, locus YPL051W, strain arl3, active compounds read low 0.877 | S. cerevisiae deletion strains, locus YPL256C, strain CLN2, active compounds read low 0.808
